# Bioassay records from PubChem.
# This is a sample that favours compounds with a hit; in the whole collection about 21% have one here.
# Shiga inhibitor – blocks Shiga toxin action in Vero cells; Vero cells, Shiga toxin protein synthesis inhibition reporter; inhibition, % at 38.7 µM; 290,000 compounds, 9.2% hits; AID 2315; in the data active = inhibition mostly above about 28%, no sharp cut-off; inactive = mostly below about 43%; note: 0% is about no effect
# Pf growth 96h – inhibits malaria parasite growth, 96 h | P. falciparum luciferase reporter growth, 96 h | Potency, µM (series often up to 28.7 µM), without a hit: at the top dose activity change, negative = inhibition, most hits filed as inhibitors | 320,000 compounds, 6.9% hits; note: potency is the fitted concentration of half-maximal effect; % is set by controls: 0 for no effect and ±100 for the full control effect
#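 Cell-based qHTS: luciferase-tagged P. falciparum in erythrocytes (2% hematocrit, 0.05% parasitemia final) incubated with compounds for 96 hours, 37 C, 5% CO2; luciferase detection reagent then added and luminescence measured.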
# SARS PLP yeast – SARS-CoV PLP inhibition in yeast; S. cerevisiae expressing SARS-CoV PLpro, growth rescue; Potency, µM (highest dose often 32.9 µM), for inactives: top-dose activity, positive = growth rescue, actives largely listed as activators; 330,000 compounds, 0.19% hits; AID 485353; calls by dose curve; note: potency is the fitted concentration of half-maximal effect; 0% is about no effect; nearly all actives have a fitted effect of over 55% in size
# Pf growth 48h – inhibits P. falciparum growth in the first generation, 48 h | Potency, µM (series often up to 28.7 µM), for the others: at the top dose activity change, negative = inhibition, usual class: inhibitors | AID 504832 | 310,000 compounds, 5.9% hits | P. falciparum luciferase growth in erythrocytes, 48 h; note: potency is the fitted concentration of half-maximal effect; % is set by controls: 0 for no effect and ±100 for the full control effect
#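 Firefly luciferase activity from engineered P. falciparum reports growth; inhibitors lower the luminescent signal. Cultures contained 2% hematocrit erythrocytes at 0.1% final parasitemia.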
# NS1 inh – inhibitors of influenza NS1 protein function; Potency, µM (doses to about 46.1 µM), without a hit: top-dose activity, positive = more growth; 270,000 compounds, 0.4% hits; AID 2326; calls by dose curve; note: potency is the fitted concentration of half-maximal effect; actives are rising curves; nearly all actives have a fitted effect of over 50% in size
#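 Compounds were scored for reversing the slow growth caused by influenza A NS1 in S. cerevisiae, measured by optical density at 600 nm. Assay medium contained 2% galactose at pH 6.0; NS1-free yeast of the same strain were the positive control.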
# Cycloheximide cs – counter-screen hit for Shiga toxin inhibitors, cycloheximide; cell reporter, cycloheximide protein synthesis inhibition counterscreen; max response, %; 300,000 compounds, 12% hits; AID 2314; in the data active = max response mostly above about 13%, no sharp cut-off; inactive = mostly below about 14%; note: read at 38.3 µM for the half of the compounds with a filed dose; 0% is about no effect
# * hit, by the source's call; ? = inconclusive; · = no result shown; + = active, no number. Unless noted, calls come from the whole dose curve; as a rule, active = well fitted inhibition curve with a large enough effect; inconclusive = small, poorly fitted or top-dose-only effect, or another doubt; inactive = no such curve, though single readings can be large or run the other way.
SMILES,Shiga inhibitor,Pf growth 96h,SARS PLP yeast,Pf growth 48h,NS1 inh,Cycloheximide cs
O=C(Nc1ccc2c(c1)OCO2)C1CCCN1C(=O)OCc1ccccc1 (stereo unspecified),14.3,21.2%,-2.6%,-12.3%,3.0%,-2.5
Cc1cc(/C=N/NC(=O)c2ccccn2)c(C)n1-c1cccc([N+](=O)[O-])c1,89.8*,4.65µM*,1.1%,-6.3%,·,50.4*
COc1ccc(NC(=O)c2coc(C)c2)cc1,54.0*,22.3%,-1.8%,62.3%,0.3%,29.2*
O=c1c2c3c(sc2nc2sc(CN4CCOCC4)cn12)CCCC3,+,·,-2.6%,42.2%,1.2%,17.9*
CCOc1ccc(-c2nnn(CC(=O)N3CCCC3)n2)cc1OCC,7.9,?,17.9%,-20.0%,-2.0%,-3.0
CC12CCC(C/C1=N\OC(=O)c1c(F)cccc1F)C2(C)C (stereo unspecified),16.1,?,-0.4%,-2.4%,0.7%,15.3
CCOC(=O)CC(NC(=O)CCc1c(C)nc2ncnn2c1C)c1ccc(OC(C)C)cc1 (stereo unspecified),2.1,?,-1.0%,?,·,-6.8
Cc1cc(C)cc(NC(=S)Nc2cccc3cnccc23)c1,-17.0,?,-3.2%,2.08µM*,·,6.1
Cc1ccc(CNC(=O)CN2CCN(Cc3ccc(C)cc3)C2=O)cc1,-9.2,2.94µM*,3.8%,·,-10.5%,-2.9
O=C(Nc1ccc(F)c(S(=O)(=O)N2CCOCC2)c1)C1CCCCC1,·,?,1.8%,13.1µM*,·,·
C[C@H](CO)N1C[C@H](C)[C@@H](CN(C)C(=O)Nc2ccccc2)Oc2c(NS(=O)(=O)c3cccs3)cccc2C1=O,·,·,5.4%,·,·,·
Cc1ccc2cc(CN(Cc3ccc(F)cc3)Cc3nnnn3C3CCCC3)c(=O)[nH]c2c1,14.6,50.9%,-1.0%,3.7µM*,-24.7%,12.4*
N/C(=N/OC(=O)c1ccccc1Cl)c1ncc([N+](=O)[O-])s1,68.5*,?,-19.9%,?,-89.2%,35.0*
CNC[C@@H]1Oc2ccc(NS(=O)(=O)c3ccc(Cl)cc3)cc2C(=O)N([C@H](C)CO)C[C@@H]1C,·,·,-6.4%,·,·,·
O=C(N=C1N=C2C=CC=CN2Cc2ccccc21)c1ccc(S(=O)(=O)N2CCOCC2)cc1,154.3*,-1.2%,-0.3%,41.2%,·,32.5*
COc1ccc(-c2nnc(CSc3nnc(-c4ccncc4)n3C3CCCCC3)o2)cc1OC,-12.9,9.28µM*,-3.9%,?,-9.0%,5.4
Cc1ccc2[nH]cc(CCNC(=O)Nc3ccccc3)c2c1,-8.5,?,2.9%,·,-5.6%,12.5*
COC(=O)c1ccc(C)c(NC(=O)CN(c2ccccc2)S(=O)(=O)N(C)C)c1,-13.9,?,-0.4%,-6.0%,-0.1%,-2.6
COc1ccc2occ(C(=O)c3ccccc3)c2c1,66.1*,5.3%,-0.9%,118.3%,·,37.7*
OCCN1CCN(c2cc(-c3ccccc3)c3ccccc3n2)CC1,-15.1,13.1µM*,5.7%,?,-6.5%,-5.6
Cc1ccc(S(=O)(=O)N(C)C)cc1NC(=O)C(C)OC(=O)C1CCCC1 (stereo unspecified),·,8.8%,-3.5%,-7.1%,·,·
COc1ccc(-c2cc(=O)c3cc(F)ccc3[nH]2)cc1,-4.7,?,18.1%,?,-7.7%,45.4
Cc1ccc(CNC(=O)C2CCCN(c3ncnc4c3nc3n4CCCCC3)C2)cc1 (stereo unspecified),1.6,?,0.4%,-2.5%,9.1%,0.4
Cc1ccc(C(=O)N/N=C\c2ccc(OC(=O)c3cccs3)cc2)cn1,-15.5,0.0%,-12.6%,24.6%,-31.1%,-1.8
CN(Cc1ccccc1)S(=O)(=O)c1ccc2[nH]c(=O)ccc2c1,-7.9,14.7µM*,-1.0%,7.4%,-3.2%,-2.0
SMILES,Shiga inhibitor,Pf growth 96h,SARS PLP yeast,Pf growth 48h,NS1 inh,Cycloheximide cs
CSc1ccc(CN2CCN(CCC(C)C)C(CCO)C2)cc1 (stereo unspecified),-2.1,0.9%,1.8%,?,-6.0%,-2.1
CCCn1nc(C(=O)OCC(=O)NC(C)c2ccccc2)c2ccccc2c1=O (stereo unspecified),-7.6,3.7%,-2.0%,23.6%,·,-1.6
CCOc1ccc(C(=O)NC(=S)Nc2ccc(NC(=O)c3ccco3)cc2)cc1[N+](=O)[O-],5.3,17.1%,-8.1%,18.4%,-1.1%,15.4*
COc1ccc(Cn2c(-c3ccc(OC)cc3)nc3c(c(=O)c4ccccc4n3C)c2=O)cc1,-3.1,9.28µM*,-24.3%,11.7µM*,12.4%,-2.6
Cc1cc(OCCN2CCOCC2)ccc1Cl,137.7*,?,-7.0%,90.5%,-0.6%,31.7*
Cc1[nH]c2ccccc2c1C(=O)CN1C(=O)NC2(CC(C)CC(C)(C)C2)C1=O (stereo unspecified),-3.2,10.4µM*,7.2%,?,-0.3%,-1.6
COC(=O)c1ccc(-n2c(C)cc(C(=O)CSc3ccc(NC(C)=O)cc3)c2C)cc1,-7.0,?,-39.5%,?,-2.6%,-3.5
CCc1ccccc1NC(=O)[C@@H]1CCC(=O)N1C1OC(=O)c2ccccc21 (stereo partly specified),-8.6,0.8%,6.0%,41.0%,-6.7%,-2.6
O=C(CSc1nnnn1-c1ccccc1F)Nc1nc2ccccc2s1,19.0,-12.6%,16.6%,·,-1.8%,0.6
Cc1ccc(C(=O)N(C)c2nnc(-c3ccncc3)s2)cc1,58.4*,0.3%,1.0%,-9.3%,0.6%,14.9*
Cc1ccc(C)c(N(CC(=O)NC(C)(C)C)C(=O)CCC(=O)Nc2nccs2)c1,-5.8,-2.6%,4.5%,-10.1%,15.2%,-1.1
CCC(=O)Nc1cc(C(=O)O)ccc1Sc1ccc(C)cc1,-11.0,?,1.6%,-24.2%,·,-8.9
CSc1nc(N)c2ncn([C@@H]3O[C@H](COP(=O)(O)OP(=O)(O)OP(=O)(O)O)[C@H](O)[C@H]3O)c2n1,·,·,·,·,-0.7%,·
COc1ccc(/C=C2/SC(=O)N(CCC(=O)Nc3ccccc3C(=O)O)C2=S)cc1,-6.0,30.8%,1.2%,-25.4%,14.6%,-1.7
O=C(Nc1nnc(C2CC2)s1)C1CCCCN1S(=O)(=O)c1ccccc1 (stereo unspecified),-8.8,-9.6%,3.0%,13.1µM*,-4.4%,-2.1
Cc1ccc(-c2nn3c(-c4ccco4)nnc3c3ccccc23)cc1S(=O)(=O)NCC1CCCO1 (stereo unspecified),9.0,-24.4%,0.7%,?,-32.7%,-2.7
O=c1c2ccccc2c(-c2cccc(C(F)(F)F)c2)nn1-c1ccccc1,-3.6,9.28µM*,0.5%,?,4.9%,-3.8
CCc1cc(C(=O)O)c(NC(=O)/C=C/c2ccc(OC)c(OC)c2)s1,-8.5,?,0.6%,?,-4.3%,-2.6
CCC/C(=N\NC(=O)c1ccc(CSc2nncn2C)cc1)c1ccccc1,12.8,-5.8%,?,-9.4%,?,9.1
O=C(CCS(=O)(=O)c1ccc(Br)s1)NC1CCCC1,-7.3,-51.9%,5.2%,·,2.1%,11.0
Cc1ccc(NC(=S)N2CCCCC2)cc1C,42.8*,9.7%,18.2%,34.5%,-2.8%,20.2*
CCCN(CCC)C(=O)Cn1c(=O)n(CCCCC(=O)NCc2ccco2)c(=O)c2ccccc21,-8.8,11.7µM*,5.3%,·,-5.6%,0.9
Cc1cc2nc(-c3ccc(SCc4ccccn4)nc3)[nH]c2cc1C,98.1*,16.2%,-6.2%,?,·,33.8*
C=CCNC(=O)c1c(Cl)cnn1-c1ccc(C)cc1,69.2*,180.0%,2.3%,118.1%,-6.3%,44.2*
